# This is a sample that favours compounds with a hit; in the whole collection about 2.4% have one here.
# Cruzain inh Det: blocks cruzain activity in presence of Triton detergent. actives 0.43% (n = 200,000). P25779. Potency, µM, for inactives: max response, negative = inhibition, usual class: inhibitors. purified cruzain, Z-FR-AMC fluorescence, 0.01% Triton;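 also: plate controls were neutral wells for no effect and buffer without enzyme for full effect; nearly all actives have a fitted effect of over 40% in size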
# Target sequence (P25779 123-467 limits assumed): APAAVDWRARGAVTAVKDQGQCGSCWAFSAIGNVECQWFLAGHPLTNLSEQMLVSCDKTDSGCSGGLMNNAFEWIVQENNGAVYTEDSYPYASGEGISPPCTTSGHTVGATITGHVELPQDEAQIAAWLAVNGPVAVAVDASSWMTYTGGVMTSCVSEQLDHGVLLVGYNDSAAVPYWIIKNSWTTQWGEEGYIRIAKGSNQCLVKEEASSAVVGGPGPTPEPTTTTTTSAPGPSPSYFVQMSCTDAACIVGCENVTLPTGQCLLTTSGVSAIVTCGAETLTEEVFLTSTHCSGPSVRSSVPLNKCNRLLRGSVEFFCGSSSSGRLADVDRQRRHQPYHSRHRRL
#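 Z-FR-AMC hydrolysis (2 uM substrate) by cruzain (1.5 nM) monitored kinetically at ex 360/em 450 nm after 15 min room-temperature compound exposure; 0.01% Triton X-100, pH 5.5, 5 mM DTT.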
# Cruzain noTriton: inhibitors of Trypanosoma cruzi cruzain without detergent. Potency, µM, for the others: max response, negative = inhibition, most hits filed as inhibitors. purified cruzain, Z-FR-AMC fluorescence, no detergent. actives 2.3% (n = 200,000). P25779;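 also: plate controls were enzyme without inhibitor for no effect and buffer without enzyme for full effect; nearly all actives have a fitted effect of over 40% in size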
#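 Purified cruzain at 1.5 nM, pre-incubated 15 min with compound at room temperature in 100 mM sodium acetate pH 5.5, 5 mM DTT, 0.00005% Triton X-100. Reaction started with 2 uM Z-FR-AMC; AMC fluorescence increase over 60 s gives rate.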
# Active calls of the source: *; ? = inconclusive. Calls follow the shape of the dose curve; as a rule, active = well fitted curve in the direction sought with a large enough effect; inconclusive = small, poorly fitted or top-dose-only effect, or another doubt; inactive = no such curve, though single readings can be large; an effect the other way counts as inactive or inconclusive. Potency is read from the fitted curve at half-maximal effect.
SMILES,Cruzain inh Det,Cruzain noTriton
COc1ccccc1NC(=O)CN1C(=O)CC(c2ccc(C)c(C)c2)=Nc2ccccc21,-8%,-17%
CC(=O)c1cccc(Nc2ccc3cc(S(=O)(=O)N4CCCC4)ccc3n2)c1,-7%,13µM*
CCOc1ccc(-n2c(=O)cc(N3CCN(c4ccccc4)CC3)[nH]c2=O)cc1,2%,2µM*
CCOc1cc(CNC(=O)c2ccc(Cn3c(=O)c4cccn4c4cccnc43)cc2)ccc1OC,-2%,11%
O=C(COC(=O)C1CC(=O)N(c2nc(-c3ccccc3)cs2)C1)c1ccccc1 (stereo not given),-5%,25µM*
COC(=O)CCSc1nc2sc3c(c2c(=O)n1Cc1ccccc1)CCC(C(C)(C)C)C3 (stereo not given),-4%,-14%
COCCCn1c(=N)c(C(=O)NCC2CCCO2)cc2c(=O)n3cccc(C)c3nc21 (stereo not given),25µM*,?
O=S(=O)(c1ccccc1)c1nc(-c2ccco2)oc1NCCN1CCOCC1,-4%,-1%
C=CCn1c(=O)c2ccc(C(=O)NCc3ccccc3)cc2n(Cc2ccc(Cl)cc2)c1=O,-4%,-28%
COc1ccc(C2Nc3ccccc3C(=O)N2Cc2ccco2)cc1COc1ccccc1F (stereo not given),-7%,25µM*
Cc1cc(-c2csc(N)n2)c(C)n1-c1ccc(Cl)c(Cl)c1,-8%,13µM*
COc1ccc(Cn2c(O)c(C=Nc3ccccc3)c3ccccc3c2=O)cc1,-5%,?
CC1CCCC(NC(=O)Cc2ccc(Br)cc2)C1C (stereo not given),25µM*,?
CCC(=O)NCC(=O)OCC(=O)c1ccccc1,-2%,3%
CC(/C=C1\SC(=O)N(CC(=O)Nc2ccc(O)cc2)C1=O)=C\c1ccccc1,0%,13%
O=[N+]([O-])c1cccc2ccc(/C=C/c3ccc(C(F)(F)F)cc3)nc12,-10%,-4%
COC(=O)NC(=S)Nc1ccc(Oc2ccc(Cl)cc2)c(Cl)c1,-7%,-7%
COc1ccccc1NC(=O)c1sc2ncn(Cc3ccccc3Cl)c(=O)c2c1C,5%,-4%
C[N+](C)(C)c1ncnc2c1ncn2[C@@H]1CCCCO1,-1%,-2%
Oc1cc(CN2COc3ccccc32)c(O)cc1CNC1CCCCC1,1%,-7%
Cc1cc(C)n(-c2cc(N3CCN(S(=O)(=O)c4ccc(Br)cc4)CC3)ccc2[N+](=O)[O-])n1,-6%,?
Cc1cc(=O)oc2c(CN3CCN(C)CC3)c(O)c(Cl)cc12,-22%,?
O=C(COC(=O)CCC1CCCC1)Nc1ccc(Cl)cn1,4%,-9%
Cc1ccc(-c2csc(NC(=O)CSc3nnc4c(n3)[nH]c3ccccc34)n2)cc1,-10%,16µM*
COc1ccc(OC)c(C2C(C(=O)N3CCCCC3)=C(C)Nc3nc4ccccc4n32)c1 (stereo not given),-2%,-6%
SMILES,Cruzain inh Det,Cruzain noTriton
C=C[C@@]1(C)CC(=O)[C@@]2(O)[C@@]3(C)[C@@H](O)CCC(C)(C)[C@@H]3[C@H](O)[C@H](OC(C)=O)[C@@]2(C)O1,0%,10%
COc1cc(CN(C(=O)c2ccc(Cl)cc2)C2CCS(=O)(=O)C2)cc(OC)c1OC (stereo not given),0%,3%
CSCCC(NS(=O)(=O)c1ccc2c(c1)oc(=O)n2C)C(=O)NCc1ccc(Cl)cc1 (stereo not given),0%,9%
Cc1cccc(NCCC(=O)c2ccc(Br)cc2)c1,0%,-17%
CC1=NN(c2ccccc2)C(=O)/C1=C/c1c(O)n(-c2ccc(F)c(Cl)c2)[nH]c1=O,22µM*,-6%
O=C(NN1C(=O)c2cc(Br)ccc2NC1c1ccccc1Cl)c1ccncc1 (stereo not given),1%,-8%
CCCCCCC(=O)N(O)C1CC(=O)N(c2ccc(Br)cc2)C1=O (stereo not given),2%,10µM*
Oc1c(C(c2ccccc2Cl)N2CCCC2)sc2nc(-c3ccco3)nn12 (stereo not given),-1%,-14%
CCCCCn1c(=N)c(S(=O)(=O)c2ccccc2)cc2c(=O)n3cccc(C)c3nc21,-1%,-6%
CCOc1ccc(NC(=O)/C(C#N)=C\c2ccc(-c3ccc(Cl)cc3)o2)cc1,-2%,-4%
Nc1ccc(C(=O)OCC(=O)N2CCc3ccccc3C2)cc1[N+](=O)[O-],-12%,32µM*
C[C@@H](SCc1ccccc1)C(=O)O,1%,6%
N[C@@H](Cc1ccccc1)c1nnc(SCc2ccccc2Cl)o1,4%,18%
Cc1ccc(NC(=O)CC2S/C(=N/N=C/C=C/c3ccccc3)NC2=O)cc1Cl (stereo not given),-2%,5µM*
CC(C)(C)NC(=O)NC(=O)COC(=O)CNC(=O)c1cccc(F)c1,22µM*,?
CCOC(=O)c1sc(NC(=O)CSc2nncs2)c(C(=O)OCC)c1C,-9%,?
O=C(CN(Cc1ccccc1)S(=O)(=O)c1ccc2c(c1)OCCO2)Nc1ccc2c(c1)OCCO2,-1%,20µM*
Cn1c(C(=O)NCc2cccc(F)c2)cc2cc(S(=O)(=O)N3CCCCC3)ccc21,-1%,?
O=C1CCCC(=O)N1c1ccc(Oc2ccc(Cl)cc2)cc1,-4%,-1%
CCOc1ccccc1CNC(=O)Cn1nc(C)c2nn(-c3ccc(Cl)cc3)c(C)c2c1=O,2%,6%
C/C(CCc1ccc2c(c1)OCO2)=N\N=C(/N)SC1CC(=O)N(c2ccccc2F)C1=O (stereo not given),-29%,16µM*
O=C(Nc1nnc(Cc2c[nH]c3ccccc23)s1)c1ccc(Cl)cc1Cl,-8%,25µM*
O=C(NCCc1ccccc1)c1ccc2c(c1)N(Cc1ccc(Cl)cc1)C(=O)c1ccccc1S2(=O)=O,-2%,?
CCOc1cc(/C=N/Nc2nc(-c3cccc(S(=O)(=O)N4CCCC4)c3)cs2)ccc1O,-12%,16µM*
COCCn1c(=O)cnc2cnc(OC)nc21,-5%,-14%
SMILES,Cruzain inh Det,Cruzain noTriton
C[C@H](NC(=O)OC(C)(C)C)c1nnc(SCc2c(F)cccc2Cl)o1,-2%,-5%
COc1ccc(NC(=O)Cn2c(=O)n(Cc3nc(-c4ccccc4)no3)c(=O)c3cc4c(cc32)OCO4)cc1Cl,-6%,?
COc1ccc(-c2c(C#N)c(SCC(=O)Nc3ccc(Br)cc3)nc(C)c2C(=O)Nc2ccccc2)cc1,0%,10µM*
Cc1ccc(NC(=O)Cn2nc(C)c3nn(-c4ccc(Cl)cc4)c(C)c3c2=O)cc1C,2%,-7%
Cc1ccc(OCCOCCn2c(-c3ccc(Cl)cc3)nc3ccccc3c2=O)cc1,-1%,-13%
Fc1ccc(C2CC(c3ccco3)=NN2c2ccccc2)cc1 (stereo not given),-3%,?
CC(=O)c1ccc(NC(=O)CN2C(=O)/C(=C/C(C)=C/c3ccccc3)SC2=S)cc1,-5%,10µM*
CCOC(=O)NC(=O)/C(C#N)=N\Nc1ccc(Cl)cc1,-2%,5µM*
CCC(=O)Nc1ccc(-c2csc(NNC(C)=O)n2)cc1,-4%,-9%
COC(=O)c1ccc2c(=O)n(CCCCCC(=O)N3CCN(c4cc(Cl)ccc4C)CC3)c(=O)[nH]c2c1,-1%,4%
c1ccc(N2CCN(c3nc4cc5c(cc4s3)OCO5)CC2)cc1,-5%,13µM*
Cc1ccc2c(CC(=O)Nc3ccc(S(=O)(=O)N4CCCCC4C)cc3)coc2c1 (stereo not given),-6%,25µM*
O=C(Nc1cccc(Cl)c1)c1ccc2c(c1)CCN2S(=O)(=O)c1ccccc1,-1%,?
CCCCC(CC)Cn1c(O)c(/C=C2\C=NN=C2c2ccccc2)sc1=S (stereo not given),-1%,7.9µM*
Cc1ccc(NC(=O)CSc2nnc([C@@H](N)Cc3c[nH]c4ccccc34)o2)c(C)c1,18µM*,16µM*
CCc1ccc(OCCCSc2nc(-c3ccc(C(C)(C)C)cc3)nc3cc(=O)[nH]n23)cc1,-6%,6.3µM*
COc1cc(SC#N)ccc1N=Cc1c(C)[nH]n(-c2cccc3ccccc23)c1=O,-5%,25µM*

# Assay outcomes as filed in PubChem BioAssay.
